# Data reported in the supplement of paper PMC8728848.
# About 410 targets per protein were measured; listed, in parts, are those with the strongest signals and a random draw of the rest.
# B1: Pwp2 (Candida glabrata) (protein)
# chain: MGSSHHHHHHSSGLVPRGSHMASKNPVELNNVCTFPNDYGRIPGFTVLVGRLGLLISASDYKELLRYPGAFLIATQDTMTTSPNFELTGFPFFTGLYGLTVFPLDLLVELRGYFVPPNSGQYTFTLSDSDDAAIIFLGNPSAFPCGDLQNWPKPSEEDITVTDHLFPSRTLYLIEGVAYPMRIAYYNGIGAGRLNAAFIDPSGTRHTNWEGYIWQYDPCSTCTYS
# How the values were obtained:
# Experiment in all cases: glycan array binding signal (z-score within array); higher = stronger binding
# Details in all cases: glycan notation: IUPAC condensed, linker removed
# [1] = target: Fuc(a1-2)Gal(b1-3)GlcNAc(b1-3)[Gal(b1-4)GlcNAc(b1-6)]Gal(b1-4)Glc
# Method in brief: (§1)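 The binding signal is a Z-score computed within each array. Data were drawn from 3228 arrays in the Consortium for Functional Glycomics database, restricted to those with a known protein sequence. Scores were averaged over arrays of the same protein sequence at different concentrations or buffers, and over linkers, and negative values can be taken as non-binding.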
# [2] = target: Fuc(a1-2)Gal(b1-3)[Fuc(a1-4)]GlcNAc
# Method in brief: as §1
# [3] = target: Fuc(a1-2)Gal(b1-3)[Fuc(a1-4)]GlcNAc(b1-2)Man(a1-3)[Fuc(a1-2)Gal(b1-3)[Fuc(a1-4)]GlcNAc(b1-2)Man(a1-6)]Man(b1-4)GlcNAc(b1-4)[Fuc(a1-6)]GlcNAc(b1-4)[Fuc(a1-6)]GlcNAc
# Method in brief: as §1
# [4] = target: Fuc(a1-2)Gal(b1-4)GlcNAc(b1-3)[Fuc(a1-3)[Gal(b1-4)]GlcNAc(b1-6)]Gal(b1-4)Glc
# Method in brief: as §1
# [5] = target: Fuc(a1-2)Gal(b1-4)[Fuc(a1-3)]GlcNAc(b1-3)Gal(b1-4)[Fuc(a1-3)]GlcNAc(b1-3)Gal(b1-4)[Fuc(a1-3)]GlcNAc
# Method in brief: as §1
# [6] = target: Fuc(a1-2)[Gal(a1-3)]Gal(b1-4)GlcNAc(b1-3)GalNAc
# Method in brief: as §1
# [7] = target: Fuc(a1-3)[Gal(b1-4)]GlcNAc(b1-2)Man(a1-3)[Fuc(a1-3)[Gal(b1-4)]GlcNAc(b1-2)Man(a1-6)]Man(b1-4)GlcNAc(b1-4)GlcNAc
# Method in brief: as §1
# [8] = target: Gal(a1-3)Gal(b1-3)GlcNAc(b1-2)Man
# Method in brief: as §1
# [9] = target: Gal(a1-3)Gal(b1-3)GlcNAc(b1-6)GalNAc
# Method in brief: as §1
# [10] = target: Gal(a1-3)Gal(b1-4)GlcNAc(b1-6)GalNAc
# Method in brief: as §1
# [11] = target: Gal(b1-4)GlcNAc
# Method in brief: as §1
# [12] = target: Gal(b1-4)GlcNAc(b1-2)[Gal(b1-4)GlcNAc(b1-4)]Man(a1-3)[GlcNAc(b1-4)][Gal(b1-4)GlcNAc(b1-2)[Gal(b1-4)GlcNAc(b1-6)]Man(a1-6)]Man(b1-4)GlcNAc(b1-4)GlcNAc
# Method in brief: as §1
# [13] = target: Gal(b1-4)GlcNAc(b1-2)[Gal(b1-4)GlcNAc(b1-6)]Man(a1-6)[GlcNAc(b1-4)][Gal(b1-4)GlcNAc(b1-2)Man(a1-3)]Man(b1-4)GlcNAc(b1-4)GlcNAc
# Method in brief: as §1
# [14] = target: Gal(b1-4)GlcNAc(b1-3)Gal(b1-4)GlcNAc(b1-3)Gal(b1-4)GlcNAc(b1-3)Gal(b1-4)GlcNAc(b1-2)Man(a1-3)[Gal(b1-4)GlcNAc(b1-3)Gal(b1-4)GlcNAc(b1-3)Gal(b1-4)GlcNAc(b1-3)Gal(b1-4)GlcNAc(b1-2)Man(a1-6)]Man(b1-4)GlcNAc(b1-4)[Fuc(a1-6)]GlcNAc
# Method in brief: as §1
# [15] = target: Gal(b1-4)GlcNAc(b1-3)Gal(b1-4)GlcNAc(b1-3)Gal(b1-4)GlcNAc(b1-3)Gal(b1-4)GlcNAc(b1-3)Gal(b1-4)GlcNAc(b1-2)Man(a1-3)[Gal(b1-4)GlcNAc(b1-3)Gal(b1-4)GlcNAc(b1-3)Gal(b1-4)GlcNAc(b1-3)Gal(b1-4)GlcNAc(b1-3)Gal(b1-4)GlcNAc(b1-2)Man(a1-6)]Man(b1-4)GlcNAc(b1-4)[Fuc(a1-6)]GlcNAc
# Method in brief: as §1
# [16] = target: Gal(b1-4)GlcNAc(b1-3)GalNAc
# Method in brief: as §1
# [17] = target: Gal(b1-4)GlcNAc(b1-6)[Gal(b1-3)]GalNAc
# Method in brief: as §1
# [18] = target: Gal3S(b1-4)Glc
# Method in brief: as §1
# [19] = target: Gal6S(b1-4)Glc6S
# Method in brief: as §1
# [20] = target: GalNAc(b1-4)GlcNAc6S
# Method in brief: as §1
# [21] = target: GlcA(b1-6)Gal
# Method in brief: as §1
# [22] = target: GlcNAc(a1-4)Gal(b1-4)GlcNAc(b1-3)Gal(b1-4)Glc
# Method in brief: as §1
# [23] = target: GlcNAc(a1-4)Gal(b1-4)GlcNAc(b1-3)Gal(b1-4)GlcNAc(b1-3)Gal(b1-4)GlcNAc
# Method in brief: as §1
# [24] = target: GlcNAc(b1-3)Gal(b1-4)GlcNAc(b1-2)[GlcNAc(b1-3)Gal(b1-4)GlcNAc(b1-6)]Man(a1-6)[GlcNAc(b1-3)Gal(b1-4)GlcNAc(b1-2)Man(a1-3)]Man(b1-4)GlcNAc(b1-4)GlcNAc
# Method in brief: as §1
# [25] = target: GlcNAc(b1-3)Gal(b1-4)GlcNAc(b1-3)Gal(b1-4)GlcNAc(b1-3)Gal(b1-4)GlcNAc(b1-2)[GlcNAc(b1-3)Gal(b1-4)GlcNAc(b1-3)Gal(b1-4)GlcNAc(b1-3)Gal(b1-4)GlcNAc(b1-6)]Man(a1-6)[GlcNAc(b1-3)Gal(b1-4)GlcNAc(b1-3)Gal(b1-4)GlcNAc(b1-3)Gal(b1-4)GlcNAc(b1-2)Man(a1-3)]Man(b1-4)GlcNAc(b1-4)[Fuc(a1-6)]GlcNAc
# Method in brief: as §1
# [26] = target: GlcNAc(b1-3)Gal(b1-4)GlcNAc(b1-3)Gal(b1-4)GlcNAc(b1-3)Gal(b1-4)GlcNAc(b1-3)Gal(b1-4)GlcNAc(b1-2)Man(a1-3)[GlcNAc(b1-3)Gal(b1-4)GlcNAc(b1-3)Gal(b1-4)GlcNAc(b1-3)Gal(b1-4)GlcNAc(b1-3)Gal(b1-4)GlcNAc(b1-2)Man(a1-6)]Man(b1-4)GlcNAc(b1-4)GlcNAc
# Method in brief: as §1
# [27] = target: GlcNAc(b1-3)[GlcNAc(b1-6)]Gal(b1-4)GlcNAc
# Method in brief: as §1
# [28] = target: GlcNAc(b1-4)Gal(b1-4)GlcNAc
# Method in brief: as §1
binder,measurement,setting,value
B1,glycan array binding signal (z-score),[1],-0.594
same,glycan array binding signal (z-score),[2],-0.451
same,glycan array binding signal (z-score),[3],6.32
same,glycan array binding signal (z-score),[4],0.384
same,glycan array binding signal (z-score),[5],-0.086
same,glycan array binding signal (z-score),[6],-0.603
same,glycan array binding signal (z-score),[7],2.54
same,glycan array binding signal (z-score),[8],-0.046
same,glycan array binding signal (z-score),[9],-0.526
same,glycan array binding signal (z-score),[10],-0.281
same,glycan array binding signal (z-score),[11],-0.286
same,glycan array binding signal (z-score),[12],-0.248
same,glycan array binding signal (z-score),[13],-0.569
same,glycan array binding signal (z-score),[14],3.91
same,glycan array binding signal (z-score),[15],1.62
same,glycan array binding signal (z-score),[16],-0.473
same,glycan array binding signal (z-score),[17],1.6
same,glycan array binding signal (z-score),[18],-0.429
same,glycan array binding signal (z-score),[19],-0.419
same,glycan array binding signal (z-score),[20],-0.448
same,glycan array binding signal (z-score),[21],-0.235
same,glycan array binding signal (z-score),[22],-0.466
same,glycan array binding signal (z-score),[23],-0.42
same,glycan array binding signal (z-score),[24],4.24
same,glycan array binding signal (z-score),[25],5.45
same,glycan array binding signal (z-score),[26],-0.549
same,glycan array binding signal (z-score),[27],-0.141
same,glycan array binding signal (z-score),[28],-0.446
